Test results taken from PubChem BioAssay AID1159580 (chemical genetic matrix, 2015).
Out of some 5,500 compounds screened, about 2,000 (36%) were called active. Inconclusive results (about 18%) are left out. Rule as the data show it: active = normalized growth mostly below about 0.91 (no sharp cut-off); inconclusive = no clear call, values can overlap the other calls; inactive = mostly above about 0.92. The list shows a part of the results.

Assay: chemical genetic growth profiling, strain panel (AID 1159580);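 also: tested at 20 µM; growth read once vehicle control cultures reached saturation at 30 °C; 1 = growth at the plate median or of vehicle wells; lower values mean less growth of the strain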
Conditions: growth OD

Measured: normalized growth

CCN1CCN(C(=O)NC(C(=O)N[C@@H]2C(=O)N3[C@@H]2SC(C)(C)[C@@H]3C(=O)O)c2ccccc2)C(=O)C1=O (some centres not stated)
inactive: S. cerevisiae deletion strains, locus YJR075W, strain HOC1, stronger effect = lower value 1.01 | S. cerevisiae deletion strains, locus YKL009W, strain mrt4, stronger effect = lower value 1.02 | S. cerevisiae deletion strains, locus YKL068W, stronger effect = lower value 1 | S. cerevisiae deletion strains, locus YKL085W, strain MDH1 (second series), stronger effect = lower value 0.998 | S. cerevisiae deletion strains, locus YKL085W, strain MDH1, stronger effect = lower value 0.998 | S. cerevisiae deletion strains, locus YKL160W, strain elf1, stronger effect = lower value 0.985 | S. cerevisiae deletion strains, locus YKL190W, strain CNB1, stronger effect = lower value 1.01 | S. cerevisiae deletion strains, locus YKR001C, strain vps1, stronger effect = lower value 1.01 | S. cerevisiae deletion strains, locus YKR026C, strain gcn3, stronger effect = lower value 0.996 | S. cerevisiae deletion strains, locus YKR091W, strain srl3, stronger effect = lower value 1 | S. cerevisiae deletion strains, locus YLL001W, strain dnm1, stronger effect = lower value 0.979 | S. cerevisiae deletion strains, locus YLL026W, stronger effect = lower value 1.01 | S. cerevisiae deletion strains, locus YLL041C, strain sdh2, stronger effect = lower value 0.997 | S. cerevisiae deletion strains, locus YLR027C, strain aat2, stronger effect = lower value 0.998 | S. cerevisiae deletion strains, locus YLR039C, strain RIC1, stronger effect = lower value 0.991 | S. cerevisiae deletion strains, locus YLR058C, strain SHM2, stronger effect = lower value 1.02 | S. cerevisiae deletion strains, locus YLR102C, strain apc9, stronger effect = lower value 1 | S. cerevisiae deletion strains, locus YLR113W, strain HOG1, stronger effect = lower value 0.987 | S. cerevisiae deletion strains, locus YLR221C, strain rsa3, stronger effect = lower value 1 | S. cerevisiae deletion strains, locus YLR258W, strain gsy2, stronger effect = lower value 1 | S. cerevisiae deletion strains, locus YLR262C, strain YPT6 (second series), stronger effect = lower value 0.983 | S. cerevisiae deletion strains, locus YLR262C, strain YPT6, stronger effect = lower value 0.993 | S. cerevisiae deletion strains, locus YLR268W, strain sec22, stronger effect = lower value 1.02 | S. cerevisiae deletion strains, locus YLR320W, strain mms22, stronger effect = lower value 0.978 | S. cerevisiae deletion strains, locus YLR330W, strain CHS5, stronger effect = lower value 1.01 | S. cerevisiae deletion strains, locus YLR342W, strain FKS1 (second series), stronger effect = lower value 1.03 | S. cerevisiae deletion strains, locus YLR342W, strain FKS1, stronger effect = lower value 0.991 | S. cerevisiae deletion strains, locus YLR357W, strain rsc2, stronger effect = lower value 0.957 | S. cerevisiae deletion strains, locus YLR370C, strain arc18, stronger effect = lower value 1.01 | S. cerevisiae deletion strains, locus YLR371W, strain rom2, stronger effect = lower value 1.01 | S. cerevisiae deletion strains, locus YLR384C, strain iki3, stronger effect = lower value 0.992 | S. cerevisiae deletion strains, locus YLR418C, strain cdc73, stronger effect = lower value 1 | S. cerevisiae deletion strains, locus YML016C, strain PPZ1, stronger effect = lower value 1.01 | S. cerevisiae deletion strains, locus YML032C, strain rad52, stronger effect = lower value 1.01 | S. cerevisiae deletion strains, locus YML120C, strain ndi1, stronger effect = lower value 1.01 | S. cerevisiae deletion strains, locus YML124C, strain tub3, stronger effect = lower value 1.01 | S. cerevisiae deletion strains, locus YMR058W, strain fet3, stronger effect = lower value 1 | S. cerevisiae deletion strains, locus YMR078C, strain ctf18, stronger effect = lower value 1 | S. cerevisiae deletion strains, locus YMR125W, strain sto1, stronger effect = lower value 0.988 | S. cerevisiae deletion strains, locus YMR129W, stronger effect = lower value 1 | S. cerevisiae deletion strains, locus YMR205C, strain PFK2, stronger effect = lower value 1.01 | S. cerevisiae deletion strains, locus YMR223W, strain ubp8, stronger effect = lower value 1.01 | S. cerevisiae deletion strains, locus YMR231W, strain pep5, stronger effect = lower value 0.989 | S. cerevisiae deletion strains, locus YMR263W, strain SAP30, stronger effect = lower value 1.01 | S. cerevisiae deletion strains, locus YMR307W, strain GAS1, stronger effect = lower value 0.931 | S. cerevisiae deletion strains, locus YNL067W, strain RPL9B, stronger effect = lower value 1.01 | S. cerevisiae deletion strains, locus YNL071W, strain lat1, stronger effect = lower value 0.999 | S. cerevisiae deletion strains, locus YNL128W, strain TEP1, stronger effect = lower value 1.01 | S. cerevisiae deletion strains, locus YNL153C, strain GIM3, stronger effect = lower value 1.01 | S. cerevisiae deletion strains, locus YNL183C, strain NPR1, stronger effect = lower value 0.967 | S. cerevisiae deletion strains, locus YNL209W, strain ssb2, stronger effect = lower value 1 | S. cerevisiae deletion strains, locus YNL233W, strain BNI4, stronger effect = lower value 0.995 | S. cerevisiae deletion strains, locus YNL248C, strain rpa49, stronger effect = lower value 0.996 | S. cerevisiae deletion strains, locus YNL250W, strain rad50, stronger effect = lower value 1.01 | S. cerevisiae deletion strains, locus YNL271C, strain bni1, stronger effect = lower value 1.01 | S. cerevisiae deletion strains, locus YNL298W, strain CLA4, stronger effect = lower value 1.01 | S. cerevisiae deletion strains, locus YNL307C, strain MCK1, stronger effect = lower value 1.01 | S. cerevisiae deletion strains, locus YNL322C, strain KRE1 (second series), stronger effect = lower value 1 | S. cerevisiae deletion strains, locus YNL322C, strain KRE1, stronger effect = lower value 1 | S. cerevisiae deletion strains, locus YNR049C, strain mso1, stronger effect = lower value 0.993 | S. cerevisiae deletion strains, locus YNR052C, strain pop2, stronger effect = lower value 1.01 | S. cerevisiae deletion strains, locus YOL006C, strain TOP1, stronger effect = lower value 1.02 | S. cerevisiae deletion strains, locus YOL012C, strain htz1 1.52 | S. cerevisiae deletion strains, locus YOL147C, strain pex11, stronger effect = lower value 1 | S. cerevisiae deletion strains, locus YOR001W, strain rrp6, stronger effect = lower value 0.987 | S. cerevisiae deletion strains, locus YOR061W, strain CKA2, stronger effect = lower value 1.01 | S. cerevisiae deletion strains, locus YOR069W, strain VPS5, stronger effect = lower value 1.01 | S. cerevisiae deletion strains, locus YOR070C, strain gyp1, stronger effect = lower value 1 | S. cerevisiae deletion strains, locus YOR080W, strain dia2, stronger effect = lower value 0.997 | S. cerevisiae deletion strains, locus YOR083W, strain WHI5, stronger effect = lower value 0.976 | S. cerevisiae deletion strains, locus YOR106W, strain vam3, stronger effect = lower value 0.984 | S. cerevisiae deletion strains, locus YOR136W, strain idh2, stronger effect = lower value 1.01 | S. cerevisiae deletion strains, locus YOR144C, strain elg1, stronger effect = lower value 1.01 | S. cerevisiae deletion strains, locus YOR184W, strain ser1, stronger effect = lower value 1.02 | S. cerevisiae deletion strains, locus YOR231W, strain MKK1, stronger effect = lower value 0.985 | S. cerevisiae deletion strains, locus YOR265W, strain rbl2, stronger effect = lower value 1 | S. cerevisiae deletion strains, locus YOR270C, strain vph1, stronger effect = lower value 1.01 | S. cerevisiae deletion strains, locus YOR290C, strain snf2, stronger effect = lower value 1.01 | S. cerevisiae deletion strains, locus YOR316C, strain cot1, stronger effect = lower value 1.01 | S. cerevisiae deletion strains, locus YPL051W, strain arl3, stronger effect = lower value 0.983 | S. cerevisiae deletion strains, locus YPL055C, strain LGE1, stronger effect = lower value 1.01 | S. cerevisiae deletion strains, locus YPL078C, strain atp4, stronger effect = lower value 0.976 | S. cerevisiae deletion strains, locus YPL106C, strain sse1, stronger effect = lower value 1.02 | S. cerevisiae deletion strains, locus YPL240C, strain hsp82, stronger effect = lower value 0.988 | S. cerevisiae deletion strains, locus YPL241C, strain CIN2, stronger effect = lower value 1 | S. cerevisiae deletion strains, locus YPL256C, strain CLN2, stronger effect = lower value 0.962 | S. cerevisiae deletion strains, locus YPR119W, strain clb2, stronger effect = lower value 1.02 | S. cerevisiae deletion strains, locus YPR141C, strain kar3, stronger effect = lower value 1.02 | S. cerevisiae deletion strains, locus YPR163C, strain tif3, stronger effect = lower value 1.02 | S. cerevisiae deletion strains, locus YPR167C, strain met16, stronger effect = lower value 1.02 | S. cerevisiae deletion strains, strain wtn01, stronger effect = lower value 1.04 | S. cerevisiae strains, strain wild type, stronger effect = lower value 1.01
